From PubChem BioAssay
Abs 340nm: compound light absorbance at 340 nm, profiling panel, artefact control, biochemical, MLSMR library, data from PS, PMK, MK assays. fold change at 10 µM. 65,000 tested, under 10 active. compound absorbance at 340 nm, fold over control;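 active = at 10 µM dose, initial 340 nm absorbance at least 2 fold that of control wells; inactive = change under 2 fold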;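 note: initial absorbance extrapolated from kinetic A340 decline of NADH oxidation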
M1 antag: antagonists of rat M1 muscarinic receptor; CHO-M1 cells, Fluo-4 calcium, ACh EC80 antagonist mode; stronger effect = lower value; actives 3.4% (n = 64,000); Muscarinic acetylcholine receptor M1 (Rattus norvegicus), P08482; B-score at 10 µM; AID 628, 2007;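 active = calcium fluorescence response, raw or row-and-column corrected B-score, differing from the plate sample mean either way at a set confidence level, mostly lower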
WNV protease inh: inhibitors of WNV NS2B-NS3 protease, primary screen, biochemical, fluorogenic substrate | fluorogenic substrate Ex360/Em465; stronger effect = lower value | z-score (no concentration beside the values) | actives 0.18% (n = 65,000) | AID 577, 2007; in the data active = z-score below about -3
Target sequence (P06935 1371-1501 limits assumed): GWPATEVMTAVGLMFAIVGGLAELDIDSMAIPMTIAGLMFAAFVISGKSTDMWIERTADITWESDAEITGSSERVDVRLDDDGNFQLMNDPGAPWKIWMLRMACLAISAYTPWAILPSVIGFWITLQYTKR
Target sequence (P06935 1502-1679 limits assumed): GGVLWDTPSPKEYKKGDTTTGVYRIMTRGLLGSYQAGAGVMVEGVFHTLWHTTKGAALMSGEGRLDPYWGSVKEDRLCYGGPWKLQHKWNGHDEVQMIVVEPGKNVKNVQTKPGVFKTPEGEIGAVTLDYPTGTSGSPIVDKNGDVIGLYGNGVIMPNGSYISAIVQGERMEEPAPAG
BAP1 block: inhibitors of BAP1 deubiquitinase, primary screen, biochemical, Ub-AMC fluorescence, kinetic; Ubiquitin carboxyl-terminal hydrolase BAP1 (Homo sapiens), Q92560; recombinant BAP1, Ub-AMC hydrolysis fluorescence kinetic; stronger effect = lower value; AID 436, 2006; actives 0.48% (n = 72,000); calls only at 20 µM;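 active = activity remaining at or below 50% of control, provided the compound also passes the data quality filters; inactive = the rest, including low values that fail the filters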;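 note: 100% = DMSO wells rate and 0% = substrate alone blank rate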
M1 agonist: M1 muscarinic receptor agonists, primary screen, CHO-M1 cells, Fluo-4 calcium, agonist mode. Fluo-4 calcium fluorescence; stronger effect = higher value. B-score at 10 µM. Muscarinic acetylcholine receptor M1. actives 3% (n = 64,000);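 active = fluorescence rise, raw or as B-score row- and column-corrected plate score, outside the 99.7% band of its plate's samples, either direction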
Fluor 339 460: intrinsic fluorescence of library compounds, ex339/em460 – biochemical, MLSMR library, data from DPM-DC assay, artefact control, profiling panel. compound autofluorescence, ex339/em460 nm, NADH buffer; stronger effect = higher value; 1 = no-compound wells, NADH background. fluorescence fold increase at 10 µM. actives 5.5% (n = 65,000);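 active = at 10 µM, mean starting fluorescence two-fold or more over control wells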;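 note: signal is the first read of a kinetic run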
Active calls of the source: *; i = inactive; . = no result given; + = active, no number. Compounds with a hit are over-represented: about 9.7% of the library has one in this group of screens.

SMILES	Abs 340nm	M1 antag	WNV protease inh	BAP1 block	M1 agonist	Fluor 339 460
COc1ccc2[nH]c(=O)c(CNC3CCCCC3)cc2c1	1	-0.32	0.11	.	0.45	2.7*
CC(C)c1cccc(C(C)C)c1NC(=O)C(C(C)C)N1C(=O)c2ccccc2C1=O (stereo not given)	.	.	.	i	.	.
CC1CCN(CCCn2c(=S)[nH]c3ccc(N4CCOCC4)cc3c2=O)CC1	1.1	-0.39	0.85	i	-0.092	3.2*
O=C(CCn1ccnc1)c1ccc(Br)cc1	.	.	.	i	.	.
CCc1ccccc1NC(=O)CN1C(=O)C2CCCN2c2ncc(Cl)cc21 (stereo not given)	1	-0.12	-0.55	i	1.3	1.1
CSc1nsc(SCC(=O)N2CCCc3ccccc32)n1	1.1	-0.44	-0.75	i	0.3	1.1
CC(C)OC(=O)CC(=O)c1sc2nc3c(cc2c1N)CN(C)CC3	1.1	0.055	-0.75	i	7.3*	4.8*
COc1cc(NC(=O)c2cnn3c(C(F)(F)F)cc(-c4ccc(F)cc4)nc23)cc([N+](=O)[O-])c1	.	.	.	i	.	.
CCCc1cc(=O)oc2c(CN3CCN(C)CC3)c(O)c(Cl)cc12	1.1	0.38	6.6	.	-0.71	2.3*
O=C(Nc1nncs1)c1c(F)c(F)c(F)c(F)c1F	1	1*	-0.14	i	-0.58	1
Cc1ccc2oc(=O)c3cc(C(=O)NCCN4CCN(C)CC4)sc3c2c1	1.2	-1.1	1.6	i	-0.76	2.2*
COc1ccc2oc(=O)c(C(=O)NCC3CCCO3)cc2c1 (stereo not given)	1	0.68	-0.09	.	0.43	5.1*
COC(=O)Cn1c(=NC(=O)CSCC(=O)NC2CCCCC2)sc2cc(OC)ccc21	1.2	-0.31	0.28	.	0	2.1*
CCOC(=O)c1c(C)n(C)c2ccc(OCC(O)CN(CC)CC)cc12 (stereo not given)	1	0.063	1.9	i	1.6	1.1
CCOc1ccc2[nH]c(=O)c(CN(Cc3ccco3)C(=O)c3cccc(F)c3)cc2c1	1	0.03	-1.1	.	0.019	2.9*
N#Cc1cc2c(=O)n3ccccc3nc2n(CCN2CCOCC2)c1=O	1.1	-1.5	0.91	.	-1.4	3.9*
CCOc1ccc(C(=O)Nc2cc(-c3nc4ncccc4o3)ccc2C)cc1	.	.	.	i	.	.
O=C(Nc1nnc(CCS(=O)(=O)c2ccc(Cl)cc2)s1)c1cccs1	.	.	.	i	.	.
C=Cn1cccc1-c1cccs1	.	.	.	i	.	.
COc1ccc(NC(=O)Cn2nnc(-c3ccccc3NC(=O)c3cccs3)n2)cc1	1.1	-0.29	-0.6	i	0.41	3.5*
CC(C)N(Cc1ccccc1)S(=O)(=O)N(C)C	1	-0.00014	0.06	i	0.27	1.1
Cc1cccn2c(=O)c3cc(C(=O)NCCN4CCOCC4)c(=N)n(CCc4ccccc4)c3nc12	1.1	-1.1	0.97	.	0.47	2.3*
O=C(NC1CCCCC1)c1cc2nc(-c3ccco3)cc(C(F)(F)F)n2n1	1	-0.006	-0.67	.	-0.94	2.9*
N#Cc1nc(-c2cccs2)oc1NCCN1CCOCC1	1.1	1.1	0.56	.	0.086	2.4*
COc1ccc(S(=O)(=O)n2nc(OC(=O)c3ccccc3)cc2N)cc1	1	0.25	-6.4*	i	0.12	1.1
SMILES	Abs 340nm	M1 antag	WNV protease inh	BAP1 block	M1 agonist	Fluor 339 460
O=C(CSc1ccc2nnc(-c3cccnc3)n2n1)N1CCc2ccccc21	1	0.38	-0.83	i	-2.9*	1
CNS(=O)(=O)c1cccc(C(=O)OCC(=O)Nc2ccccc2OC(F)F)c1	1	0.07	0.23	i	0.61	1.1
Cc1ccccc1Cc1c(C)nc2nc(SCC(=O)NCc3ccco3)nn2c1C	1	0	-0.89	.	0.028	1.1
Cc1ccc2[nH]c3c(=O)n(CCN4CCNCC4)cnc3c2c1	1	0.26	-0.3	.	0.63	3.1*
COc1cc(C2C(C(=O)OC3CCCCC3)=C(C)NC3=C2C(=O)CC(c2ccccc2)C3)cc(Br)c1O (stereo not given)	.	.	.	i	.	.
COc1ccc(S(=O)(=O)n2nc(OC(=O)c3cccs3)cc2N)cc1	1	-0.21	-5.6*	i	0.053	1.1
Cc1ccc(C(=O)Nc2ccc(S(=O)(=O)O)c3cc(S(=O)(=O)O)cc(S(=O)(=O)O)c23)cc1NC(=O)c1cccc(NC(=O)Nc2cccc(C(=O)Nc3cc(C(=O)Nc4ccc(S(=O)(=O)O)c5cc(S(=O)(=O)O)cc(S(=O)(=O)O)c45)ccc3C)c2)c1	.	.	.	+	.	.
CCC(C)(C)n1nnnc1CN(Cc1cccs1)Cc1cc2cc(OC)ccc2[nH]c1=O	1	-1	0.77	i	3.7*	1.7
CC(C)OC(=O)c1c(NC(=O)c2cccs2)sc2c1CCCC2	1.1	0.36	-0.88	i	0.37	2.2*
Sc1oc(-c2ccccc2)cc1C=Nc1ccc(Cl)cc1	.	.	.	i	.	.
COC(=O)c1cccc(NC(=O)CSc2nnc(COc3cccc(C)c3)n2C)c1	1	1.1	-1.2	i	-1.5	1.1
CC1CCCN(C(=O)c2cc(F)c(F)cc2Cl)C1 (stereo not given)	0.98	-0.018	-0.36	i	-0.11	1
O=c1oc2c(CN3CCOCC3)c(O)ccc2c2c1CCCC2	1.1	-1.5	3.7	i	-1.6	3.8*
CCOC(=O)N1CCC(NC(=O)c2cccn3c(=O)c4cc(Br)ccc4nc23)CC1	1	0.37	-0.71	i	0.087	2.2*
COC(=O)Cn1c(CCC(=O)O)ccc1-c1ccccc1	1	0.0061	0.43	i	0.052	2.2*
CCNC(=O)c1cc2c(=O)n3cccc(C)c3nc2n(CCc2ccccc2)c1=N	1.1	-1.1	2.1	i	0.59	2.3*
Nc1ncnc2c1ncn2[C@@H]1O[C@H](COP(=O)(O)OP(=O)(O)OP(=O)(O)OP(=O)(O)OC[C@@H]2O[C@H](n3cnc4c(N)ncnc43)C(O)[C@@H]2O)[C@H](O)C1O (stereo not given in full)	.	.	.	i	.	.
CCSCCOC(=O)C1=C(C)NC2=C(C(=O)CC(C)(C)C2)C1c1ccc(C)s1 (stereo not given)	.	.	.	i	.	.
COc1ccc(-c2nnc(N)s2)cc1	1	-0.0056	1.5	i	-0.37	1.2
O=C(Nc1sc2c(c1C(=O)NCc1ccco1)CCCC2)c1ccc2c(c1)OCO2	1	0.17	0.76	.	0.025	2.9*
CCOC(=O)N1CCC(NC(=O)c2ccc3c(c2)sc2nc(-c4ccc(OC)cc4)cn23)CC1	1	.	0.11	i	.	3.5*
CCN1CCN(C(=O)c2cc3c(=O)n4ccccc4nc3n2Cc2ccccc2)CC1	1.1	-0.027	2.6	.	-0.68	3.9*
Cc1csc2ncc(C(=O)NCc3ccco3)c(=O)n12	1.1	0	0.2	.	-0.4	3.8*
COC(=O)c1ccc(Cn2cnc3c(sc4nc(N5CCOCC5)c5c(c43)CCCC5)c2=O)o1	1	-0.013	-0.6	.	-0.32	1.3
